# Screening data as filed in PubChem BioAssay.
# Artemis endo inh: inhibitors of human Artemis endonuclease activity | Q96SD1 | recombinant Artemis, quenched FAM hairpin cleavage fluorescence | inhibition, % at 10 µM | 30,000 tested, 0.78% active;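 active means at 10 µM dose, at least 30% inhibition, measured as corrected fluorescence normalized to stimulator and neutral control wells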
# Numbers without * were called inactive. Many of the other results were omitted from the sample, so hits are more common in it than they were.
SMILES,Artemis endo inh
C=CCn1c(SCC(=O)Nc2ncc(Cc3cc(Cl)ccc3Cl)s2)nnc1-c1ccncc1,-1
COCCOc1cc(-n2ccnc2SC)c(Cl)cc1Cl,-5
O=C(N/N=C/C1C(c2ccccc2)C1(Cl)Cl)c1cccc(Br)c1 (stereo unspecified),10
CCC(C)n1c(NC(=O)c2ccccc2)c(C#N)c2nc3ccccc3nc21 (stereo unspecified),39*
CCOC(=O)C1=C(C)NC(=O)NC1c1c(OCC(=O)N2CCCCC2)ccc2ccccc12 (stereo unspecified),10
CCCCCCn1c(N2CCN(c3ccccc3)CC2)nc2c1c(=O)[nH]c(=O)n2C,11
